The nature of test [1]: AP1 Signaling Pathway (AID 357).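 Further: ME-180 reporter cells stimulated with EGF at its EC50 level; on the % scale 0 is the no-effect control and ±100 the full control effect.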 The settings on record: ME-180 AP-1-bla reporter, EGF-induced, beta-lactamase ratio, 5 h. In outline:
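AP-1-bla ME-180 cells, Opti-MEM + 0.5% dialyzed FBS, plated overnight 37 °C. Cpd titration + EC50 EGF, 5 h 37 °C. CCF4 2.5 h RT; ex 405, em 460/530 ratio → %activity, AC50.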

Test [2] is described as follows: NFAT Signaling Pathway (AID 444).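 Further: carbachol stimulus at about its EC50 of 1 µM final; on the % scale 0 is the no-effect control and ±100 the full control effect.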 The settings on record: Jurkat NFAT-bla M1, carbachol, beta-lactamase ratio, 5 h. In short, it runs like this: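 Jurkat cells with NFAT-driven β-lactamase reporter and co-expressed M1 receptor, stimulated with carbachol (final 1 uM, ~EC50), compound titration, 5 h at 37 °C. CCF4 loaded 1 h at RT; 460/530 nm ratio gave %activity and AC50.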

A short description of test [3]: Stat Signaling Pathway (AID 446).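 Further: ME-180 cervical cancer cells given 40 pM IL-6 alongside compound; SIE-controlled beta-lactamase reporter measured as 460/530 nm FRET emission ratio; on the % scale 0 is the no-effect control and ±100 the full control effect.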 The settings on record: ME-180 (cervical carcinoma) SIE beta-lactamase reporter, IL-6 stimulated, 5 h; series mostly up to 17.2 µM. In short, it runs like this:
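IL-6/STAT signaling read in ME-180 cells via an SIE beta-lactamase reporter. Stimulus was 40 pM IL-6 (its AC50) for 5 hrs, so both activation and inhibition register.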

Test [4] addresses Glucocorticoid receptor (Homo sapiens) (UniProt P04150). Kind of test: GR-EFC Redistribution (AID 451; calls by dose curve; further: potency means the concentration at half of the fitted maximal effect). The settings on record: CHO-K1 GR-EFC translocation, beta-gal luminescence, 2 h. In outline:
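CHO-K1 cells expressing nuclear EA and GR-ED fragments of b-gal; compounds titrated up to 46 uM final, 2 h at 37 C. GR nuclear translocation read as complemented b-gal luminescence after 1 h RT detection.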

The target in test [5] is Mitogen-activated protein kinase 10 (Mus musculus) (UniProt Q61831). The experiment in a line: JNK3 AlphaScreen Assay (AID 530).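 Further: kinase came from lysate of stimulated human HepG2 cells; signal reports phosphorylation of biotinylated GST-cJun 1-79 at Ser73 with 10 µM ATP; on the % scale 0 is the no-effect control and ±100 the full control effect.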 The settings on record: JNK3 lysate, c-Jun phosphorylation; series mostly up to 57.1 µM. In short, it runs like this:
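Pre-activated (IL-1β/TNFα) JNK3 in HepG2 lysates phosphorylates biotin-GST-cJun(1-79), 10 uM ATP; anti-phospho-cJun(Ser73) AlphaScreen read at room temperature, pH 7.6 Tris buffer. Compounds pre-incubated 15 min as titrations.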
Background: Bead proximity is the source of the signal in Alpha formats.

Test [6] addresses Cytochrome P450 1A2 (Homo sapiens) (UniProt P05177). The experiment in a line: p450-cyp1a2 (AID 410; calls by dose curve;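 further: -100% = full effect of reference inhibitor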). The settings on record: recombinant CYP1A2, luciferin-ME demethylation, luminescence; series mostly up to 57 µM. In outline:
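Luminescent readout of luciferin formed from Luciferin-ME by human CYP1A2; data normalized against complete inhibition by 57 uM furafylline. Enzyme 20nM, substrate 100uM at Km, 100mM KPO4 buffer, 60 min reaction at room temperature.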

Test [7] has as its target Glucocorticoid receptor (Homo sapiens) (UniProt P04150). Kind of test: GR-GFP Redistribution (AID 450;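 active means compounds whose dose series gives a full or clear partial fitted curve of increased nuclear translocation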; further: potency means the concentration at half of the fitted maximal effect). The settings on record: U2OS GR-GFP nuclear translocation, laser cytometry, 2 h.
Test [8] in a line: Cell Viability - Hek293 (AID 427;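 active means compounds whose dose-response curve shows a full or clear partial loss of cell viability, called from curve shape rather than a numeric limit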;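 further: potency means the concentration at half of the fitted maximal effect; cells exposed to compound for 40 hours at 37 °C before reading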). The settings on record: qHTS. In outline: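 AC50 values derive from Hill-modelled concentration-response of ATP-based luminescence, normalized between DMSO-only and 100 uM tamoxifen controls. Cells were exposed in complete culture medium for 40 hr at 37 °C before detection.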
A general note: Quantitative high-throughput screening tests each substance at several concentrations.

Test [9] can be described thus: Cell Viability - SK-N-SH (AID 435; calls by dose curve;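 further: potency means the concentration at half of the fitted maximal effect; compound exposure lasted 40 h at 37 °C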). The settings on record: SK-N-SH neuroblastoma cell viability qHTS. In outline:
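SK-N-SH human neuroblastoma cells (1500/well) were exposed to compounds in complete medium for 40 h at 37 °C, and intracellular ATP was then measured by CellTiter-Glo luminescence. AC50 was taken from Hill fits, normalized to DMSO and 100 uM tamoxifen.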

Test [10] in a line: Cell Viability - NIH 3T3 (AID 541; active means well fitted cell-killing curve with a large enough effect;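 further: plate controls were DMSO alone for no effect and tamoxifen positive control for full effect; nearly all actives have a fitted effect of over 25% in size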). The settings on record: NIH 3T3 cell viability, qHTS; activity change, negative = cytotoxicity: at 92.2 µM (top of the series). In short, it runs like this:
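Luminescent ATP signal (CellTiter-Glo) served as the viability read-out after NIH 3T3 cells were exposed to compounds over a concentration range for 40 hr at 37 °C. Hill-equation modelling of concentration-response data gave AC50.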

Test [11] is described as follows: Cell Viability - H-4-II-E (AID 543; active means well fitted cell-killing curve with a large enough effect; further: potency means the concentration at half of the fitted maximal effect; nearly all actives have a fitted effect of over 35% in size). The settings on record: H-4-II-E rat hepatoma viability; series mostly up to 92.2 µM. In outline:
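Luminescent ATP signal (CellTiter-Glo) served as the viability read-out, with cytotoxicity seen as a concentration-dependent ATP drop. Cells were treated for 40 hours in complete medium. AC50 values derive from Hill-equation modelling.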

Test [12] is described as follows: Cell Viability - Renal Proximal Tubule (AID 545; active means well fitted cell-killing curve with a large enough effect;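 further: 0% = DMSO only and -100% = 100 µM tamoxifen; nearly all actives have a fitted effect of over 40% in size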). The settings on record: renal proximal tubule cells viability, primary cells of rat origin; activity change, negative = cytotoxicity: at 91.7 µM (top of the series). In outline:
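Primary rat renal proximal tubule cells (1000/well) were treated with compounds for 40 hr at 37 °C in complete medium. Intracellular ATP was measured by CellTiter-Glo luminescence, and AC50 values came from Hill-equation fits of concentration-response data.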

“And” between values parts separate entries of the source, which are not always exact repeats. Equal entries are not always repeated. Values without a mark were called inactive. Records with an inconclusive call do not appear. The source made the active and inactive calls. Unless noted, the call rests on the fitted dose curve; in most records, active means well fitted curve in either direction with a large enough effect (not every such curve was filed as active); inconclusive means small, poorly fitted or top-dose-only effect, or another doubt; inactive means flat fitted curve, though single readings scatter.

Cytochrome P450 1A2 (Homo sapiens), sequence (P05177 whole entry, looked up): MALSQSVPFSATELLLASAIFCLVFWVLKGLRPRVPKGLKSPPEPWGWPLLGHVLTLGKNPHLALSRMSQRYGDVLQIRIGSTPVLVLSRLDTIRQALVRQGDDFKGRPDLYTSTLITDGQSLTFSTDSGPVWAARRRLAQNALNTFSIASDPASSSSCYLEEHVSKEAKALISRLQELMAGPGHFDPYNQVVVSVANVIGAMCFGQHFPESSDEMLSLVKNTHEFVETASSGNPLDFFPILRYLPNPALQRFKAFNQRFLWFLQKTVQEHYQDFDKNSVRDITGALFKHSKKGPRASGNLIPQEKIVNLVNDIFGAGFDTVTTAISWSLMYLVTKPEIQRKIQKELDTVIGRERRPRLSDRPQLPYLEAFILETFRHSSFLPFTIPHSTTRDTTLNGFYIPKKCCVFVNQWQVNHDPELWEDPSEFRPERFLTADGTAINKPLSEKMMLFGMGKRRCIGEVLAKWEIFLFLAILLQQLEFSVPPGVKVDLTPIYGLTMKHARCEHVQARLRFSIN
Glucocorticoid receptor (Homo sapiens), sequence (P04150 whole entry, looked up, the tested form may be a part): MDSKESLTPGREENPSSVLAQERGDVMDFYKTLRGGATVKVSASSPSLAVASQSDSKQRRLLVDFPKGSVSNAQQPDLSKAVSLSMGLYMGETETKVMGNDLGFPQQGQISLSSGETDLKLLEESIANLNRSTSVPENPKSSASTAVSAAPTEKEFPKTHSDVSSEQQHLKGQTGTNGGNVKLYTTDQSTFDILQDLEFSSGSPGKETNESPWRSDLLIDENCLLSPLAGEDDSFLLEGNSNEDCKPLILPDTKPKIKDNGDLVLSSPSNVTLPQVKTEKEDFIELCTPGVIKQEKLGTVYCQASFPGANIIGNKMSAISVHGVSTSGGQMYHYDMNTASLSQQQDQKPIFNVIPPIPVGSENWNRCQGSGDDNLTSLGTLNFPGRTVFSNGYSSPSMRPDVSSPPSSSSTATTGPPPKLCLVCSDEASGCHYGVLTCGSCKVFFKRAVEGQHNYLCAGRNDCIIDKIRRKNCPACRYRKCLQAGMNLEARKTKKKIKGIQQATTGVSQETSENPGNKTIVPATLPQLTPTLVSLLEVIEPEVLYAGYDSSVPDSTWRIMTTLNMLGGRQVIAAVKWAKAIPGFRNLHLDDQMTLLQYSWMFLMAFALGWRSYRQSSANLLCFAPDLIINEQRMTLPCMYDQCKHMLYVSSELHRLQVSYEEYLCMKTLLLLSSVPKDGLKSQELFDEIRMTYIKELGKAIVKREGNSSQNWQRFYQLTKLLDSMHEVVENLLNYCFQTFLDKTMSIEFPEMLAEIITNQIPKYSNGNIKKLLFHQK

On to `Cc1ccc(S(=O)(=O)NC(=O)NN2CCCCCC2)cc1`, for which the activity change, negative = inhibition is -5.47% and 3% in [1] (at 17.2 µM (top of the series)); 4.52% in [1] (at 38 µM (top of the series)); -5.82% and -2.02% in [2] (at 17.2 µM (top of the series)); -9.25% in [2] (at 38 µM (top of the series)). Further, the compound was classed as inactive in test [3]. Besides, the Potency in test [4] was > 46 µM and > 20.6 µM. Besides, the Potency entry in test [5] is “inactive”.

`CCN1CCc2nc(N)oc2CC1`: the activity change, negative = inhibition is 9.25% in test [1] (at 38 µM (top of the series)) and -7.89% in test [2] (at 38 µM (top of the series)). Also, the Potency result in test [6] was “inactive”. In addition, the outcome in test [3] was inactive. For the same compound, the Potency in test [7] and in test [4] was over 46 µM each time.

For `Cc1nnc(SCC2=C(C(=O)O)N3C(=O)[C@@H](NC(=O)Cn4cnnn4)[C@H]3SC2)s1`, the activity change, negative = inhibition was 6.59% in test [1] (at 17.2 µM (top of the series)) and -25% in [2] (at 17.2 µM (top of the series)). Moreover, the compound was classed as inactive in test [3].

As for `CCCN(CCC)CCc1cccc2c1CC(=O)N2`, in test [1] (at 38 µM (top of the series)), the activity change, negative = inhibition was 3.44%. The Potency result in [6] and in test [5] was “inactive” in each case. Besides, the Potency in test [7] and in test [4] was over 46 µM in each case.

With `CN/C(=C\[N+](=O)[O-])NCCSCc1ccc(CN(C)C)o1`, the activity change, negative = inhibition is -3.39% in [1] (at 17.2 µM (top of the series)), -6.59% in test [1] (at 38 µM (top of the series)), -7.07% in test [2] (at 17.2 µM (top of the series)) and 1.99% in [2] (at 38 µM (top of the series)). In addition, the call in test [3] was inactive. The Potency in test [4] was > 46 µM and > 20.6 µM. Further, in [5], the Potency result was “inactive”.

Turning to `C=CCc1ccccc1OCC(O)CNC(C)C` (stereo unspecified), the results for the activity change, negative = inhibition in test [1] (at 17.2 µM (top of the series)) and in test [2] (at 17.2 µM (top of the series)) were 12.6% and 5.58%, respectively. For the same compound, the result in [3] was inactive.

Take `CCn1nc(C(=O)O)c(=O)c2cc3c(cc21)OCO3`: the activity change, negative = inhibition in test [1] (at 17.2 µM (top of the series)) is -3.87% and 14.9%; in [1] (at 38 µM (top of the series)) it was -2.22%; in test [2] (at 17.2 µM (top of the series)), 0.808% and 1.97%; in test [2] (at 38 µM (top of the series)) it was 8.98%. The compound was classed as inactive in [3]. Besides, the Potency in test [7] was > 46 µM and > 20.6 µM; in test [4] it was > 46 µM and > 20.6 µM. Also, the Potency entry in [5] was “inactive”.

For `C[N+](C)(C)CCOC(N)=O`, the activity change, negative = inhibition in test [1] (at 38 µM (top of the series)) is 21.2%. Besides, the Potency result in [6] and in test [5] was “inactive” each time. In test [3], the call was inactive.

On to `Nc1nc(N)c2nc(-c3ccccc3)c(N)nc2n1`, for which the activity change, negative = inhibition in test [1] (at 17.2 µM (top of the series)) was 16.6% and 10.9%; in [1] (at 38 µM (top of the series)), -2.44%. Besides, the Potency in [8] is 18 µM (active); in test [9], 66.1 µM (active); in [4] it was > 46 µM and > 20.6 µM; in test [11], 0.316 µM (active). The outcome in test [3] was inactive. For the same compound, the Potency result in test [5] was “inactive”. Also, the figures for the activity change, negative = cytotoxicity in test [10] and in [12] were -88.4% (active) and -93% (active), respectively.

As to `COCCOC(=O)C1=C(C)NC(C)=C(C(=O)OC(C)C)C1c1cccc([N+](=O)[O-])c1` (stereo unspecified), the values for the activity change, negative = inhibition in test [1] (at 17.2 µM (top of the series)) and in test [2] (at 17.2 µM (top of the series)) were -20.8% and -7.25%, respectively. The compound was classed as inactive in test [3].

(Values after PubChem BioAssay (NCATS).)
